Lmaj promast: reduces viability of Leishmania major promastigotes; resazurin fluorescence viability; AID 1063; hit rate 9% among 200,000; inhibition, % at 10 µM; in the data active = inhibition above about 50%;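 note: promastigotes grown with compound for 44 hours at 28 °C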
WT yeast gro inh: growth inhibition of WT yeast, mitochondrial fusion screen; inhibition, % at 10 µM; AID 1362; hit rate 2.1% among 190,000; mitochondrial fusion phenotypic screen, WT strain; in the data active = inhibition above about 58%; tested in S. cerevisiae
RAM network inh: blocks the yeast RAM network; S. cerevisiae dse1pr::URA3 reporter, 5-FOA growth OD615, 2 d; analog-sensitive cbk1-as2 kinase mutant strain; inhibition, % at 50 µM; hit rate 1.8% among 190,000;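 active = inhibition above a set limit, 3 SD over mean compound inhibition, cut at about 8.4% in these data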;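 note: inhibition rescues growth on 5-FOA so higher OD means more RAM inhibition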
CHOP inh: CHOP inhibition in unfolded protein response | CHO-K1 CHOP-promoter luciferase, tunicamycin-induced, 15-18 h | inhibition, % at 10 µM | hit rate 3.8% among 220,000 | AID 2732;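 active = compounds that reduced the stress-induced luciferase reporter signal by more than about 70% of percent inhibition, limit read from the data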
Each line names hits and unclear results; the compound was inactive in the other large screens. The list is not random: actives were taken first. Their share in the collection is about 13%.

Cc1ccc(N(CC(=O)NC(C)(C)C)C(=O)CS(=O)CC(=O)Nc2ccc(F)cc2)cc1 (stereo unspecified)	none
O=C(Nc1ccccc1)Nc1ccc(Cl)c([N+](=O)[O-])c1	Lmaj promast 53, WT yeast gro inh 82
COC(=O)C1SCC2C(=O)N(Cc3ccccc3)CC(=O)N21 (stereo unspecified)	none
Cc1cc(/C=C2/SC(=O)NC2=O)c(C)n1-c1ccc(N2CCOCC2)cc1	Lmaj promast 56.9
Cc1cc(O)ccc1NC(=O)c1ccccc1	none
CCOC(=O)N1CCN(C(=O)c2ccccc2NC(=O)c2ccc(C(C)(C)C)cc2)CC1	Lmaj promast 74
COc1ccc(C2SCC(=O)N2c2nc3ccccc3s2)cc1 (stereo unspecified)	none
Cc1onc(-c2ccccc2)c1C(=O)N/N=C/C(Br)=C/c1ccccc1	WT yeast gro inh 82
Cc1cc(NC(=O)c2cc(C(C)C)on2)nn1Cc1ccc(Cl)cc1	Lmaj promast 71, RAM network inh 9.3
CCc1nc2oc3cc(OC)ccc3c(=O)c2c(=O)n1Cc1ccccc1	Lmaj promast 95
O=C(c1cc(-c2ccccc2)nc2ccccc12)N1N=C(C(F)F)CC1(O)C(F)F (stereo unspecified)	none
COc1ccc(/C=N/NC(N)=S)cc1OC(=O)c1ccccc1	Lmaj promast 79
CCN(CCNC(=O)c1cccc(N2CCCC2=O)c1)c1ccccc1	none
Cc1ccc(S(=O)(=O)NC(=O)c2ccc(Br)o2)cc1	none
COc1cc2c(=O)n(Cc3ccco3)c(=O)n(CC(=O)c3cccc(Br)c3)c2cc1OC	none
COc1ccc([N+](=O)[O-])cc1NC(=O)CSCc1ccc(Br)cc1	RAM network inh 11
C=CCc1c(C)nc(N2CCSCC2)[nH]c1=O	none (no result: Lmaj promast, WT yeast gro inh, RAM network inh)
COc1ccc(C(CCN(Cc2ccc(OC)c(OC)c2)C(C)=O)c2ccccc2)cc1 (stereo unspecified)	none
O=C(OC1CCCCC1)c1ccc2c(c1)C1C=CCC1C(C(=O)O)N2 (stereo unspecified)	RAM network inh 11.4
CN(C)c1ccc(/C=N/NC(=O)c2sccc2-n2cccc2)cc1	none
COc1ccc(Cl)cc1CN1CCN(c2nc(C)cc(C)c2C#N)CC1	none
COc1cc(C(Nc2ccccn2)c2ccc3ccc(C)nc3c2O)cc(OC)c1O (stereo unspecified)	Lmaj promast 93.5 (no result: WT yeast gro inh, CHOP inh)
COc1ccc(C(NC(=O)C(C)C)c2ccc3cccnc3c2O)cc1 (stereo unspecified)	CHOP inh 78.8 (no result: Lmaj promast, WT yeast gro inh, RAM network inh)
CC(C)(C)C(=O)NC(=S)NNC(=O)c1ccc(Cl)cc1Cl	CHOP inh 92
CCCOc1ccc(C(=O)NCC(c2ccco2)N(C)C)cc1 (stereo unspecified)	none
CCCCCCn1c(N2CCN(c3cccc(Cl)c3)CC2)nc2c1c(=O)[nH]c(=O)n2C	none
CCNc1nc(CC)nc2c1oc1ccccc12	Lmaj promast 56.6
O=C(c1cccc(F)c1)N1CCN(CC2CC3C=CC2C3)CC1 (stereo unspecified)	Lmaj promast 85
Cc1cccc(OCCSc2nc(N)cc(N)n2)c1	none (no result: Lmaj promast, WT yeast gro inh, RAM network inh)
CC1=C(C(=O)OCc2ccc3c(c2)OCO3)C(c2ccccc2OCc2ccccc2)NC(=O)N1 (stereo unspecified)	Lmaj promast 99.0
COc1cccc(-c2nc(=S)c3c(o2)CCCC3)c1	WT yeast gro inh 68
c1ccc2c3c([nH]c2c1)C1(CCCCC1)NCC3	none
Nc1nc(CN2CCN(c3ccccc3)CC2)nc(Nc2ccc(Cl)cc2)n1	none
COc1ccc(-n2cc(-c3ccc(C)cc3)[n+]3c2SCC3)cc1	Lmaj promast 100.4
CC1(C)Cc2ccccc2-c2nc(NCCO)n(-c3ccccc3)c(=O)c21	none
CCOC(=O)N/N=C/c1c(C)nn(-c2ccccc2Cl)c1Cl	none
CC1=NN(C(=O)CCc2ccccc2)C(O)(c2ccncc2)C1 (stereo unspecified)	none
CCCOc1ccc(C(=O)NCC(c2cccs2)N(C)C)cc1 (stereo unspecified)	none
O=c1cc2c(nn1Cc1ccccc1Cl)-c1ccccc1CC2	WT yeast gro inh 69, CHOP inh 86
Cn1c(C(=O)OC(C(=O)NC2CCCCC2)c2cccnc2)cc2sccc21 (stereo unspecified)	Lmaj promast 96.6
CCOc1ccc2nc(NC(=O)c3c([N+](=O)[O-])cnn3CC)sc2c1	Lmaj promast 62.6
O=C(c1ccc2c(c1)OCCO2)C1CCN(C(=O)c2ccc(F)cc2)CC1	none
Cc1nc(Nc2nc(CSc3ccc(Cl)cc3)cc(=O)[nH]2)nc2ccccc12	none
COc1ccccc1/C=C/C1(C(=O)NC2CCCC2)CC(=O)N1c1ccc(C)cc1 (stereo unspecified)	none
O=C(COC(=O)c1cccc(S(=O)(=O)N2CCc3ccccc32)c1)Nc1ncc(Cl)cc1Cl	Lmaj promast 60
COc1ccccc1Nc1ncnc2nc[nH]c12	WT yeast gro inh 70
Cc1oc(-c2ccccc2)cc1C(=O)Nc1ccccc1	none
CCC(=O)c1ccc(OCC(O)CN2CCN(C(c3ccccc3)c3ccccc3)CC2)cc1 (stereo unspecified)	Lmaj promast 60, CHOP inh 86
CCCCC(=O)Nc1nc(C)c(-c2csc(Nc3ccccc3OC)n2)s1	Lmaj promast 95
CCOc1cc(/C=C/C(=O)Nc2ccc(C(=O)NCCN(CC)CC)cc2)ccc1OCC(C)C	Lmaj promast 53
Cn1cc(C(=O)c2ccc(Cl)cc2Cl)cc1C(=O)O	WT yeast gro inh 92
Cc1nc(SCc2ccccc2)nc2c1CCC2	none
Cc1cccc(C(=O)O/N=C(\N)Cc2ccc([N+](=O)[O-])cc2)c1	none
Brc1ccc(CSc2ccc3nnc(-c4ccccn4)n3n2)cc1	RAM network inh 9.9
CCC(=O)Nc1cccc(C2=NOC3(C2)C[C@H](C(N)=O)N(C(=O)CC#N)C3)c1 (stereo partly specified)	none (no result: Lmaj promast, WT yeast gro inh, RAM network inh)
CCOc1ccc(/C=C2\SC(=S)N(C(C(=O)O)c3ccccc3)C2=O)cc1OC (stereo unspecified)	none (no result: Lmaj promast, WT yeast gro inh, RAM network inh)
Cc1ccc(CN2CCN(/N=C/c3ccc(C(F)(F)F)cc3)CC2)c(C)c1	WT yeast gro inh 64.0
Cc1onc(-c2c(Cl)cccc2Cl)c1C(=O)NCCCN1CCOCC1	Lmaj promast 87.7
COC(=O)c1ccc(NC(=O)CN2CCN(c3ccc(Cl)cc3)CC2)cc1	none
CCN(CC)c1ccc2cc(-c3nnc(-c4ccncc4)o3)c(=O)oc2c1	Lmaj promast 68
CN(C)S(=O)(=O)c1ccc(NC(=O)CN2CCC(Cc3ccccc3)CC2)cc1	Lmaj promast 76
COc1ccc(NS(=O)(=O)c2cc(NC(=O)C3CC3)ccc2N2CCOCC2)cc1	none
CC(C)(C)c1cc[n+](C2=C([O-])c3ccccc3C(=O)/C2=N\S(=O)(=O)c2cccs2)cc1	CHOP inh 81 (no result: Lmaj promast, WT yeast gro inh, RAM network inh)
Cc1nc([N+](=O)[O-])c(Br)n1CC(=O)c1ccccc1	Lmaj promast 96
O=[N+]([O-])c1ccc(OCCCCN2CCCCC2)cc1	Lmaj promast 89
CC(=O)c1sc(NC(=O)COc2ccccc2)nc1C	none
Fc1ccccc1N1CCN(Cc2nc(-c3ccccc3)no2)CC1	CHOP inh 86.3
COc1ccccc1NC(=O)N1CCc2[nH]c3ccc(Cl)cc3c2C1	Lmaj promast 95
CC(C)(C)CC(=O)NCCCCCCNC(=O)CC(C)(C)C	none
CC1(C)Cc2c(c(N3CCOCC3)nc3sc4c(NCc5ccccc5)nnnc4c23)CS1	RAM network inh 8.7
C=C1CCN([C@H](C(=O)OCc2cccc(C)c2)C(C)C)S(=O)(=O)c2ccccc21	none (no result: Lmaj promast, WT yeast gro inh, RAM network inh)

Screening results deposited in PubChem by several laboratories.
